{
  "source": "PubChem BioAssay (NCI)",
  "note": "About 83,000 compounds went through this panel and 20% of them were active in at least one assay; those are over-represented in the sample as a whole.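 Compound tested at a single concentration for 48 hours in 96-well plates; a percent growth value below 10 was scored as active.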 A number with no mark means an inactive call. Active and inactive are the calls of the source.",
  "data": [
    {"system": "HL-60(TB) leukemia", "test": "NCI-60 one-dose screen, 48 h (100 = growth as untreated, 0 = no growth, -100 = all killed)", "conditions": "10 µM unless noted", "values": [
      {"smiles": "COc1ccc(/C=N/Nc2nc3ccccc3s2)cc1", "growth": "84.9%"},
      {"smiles": "CC[n+]1c(/C=C/c2ccc(N3CCCC3)cc2)cccc1/C=C/c1ccc(N2CCCC2)cc1", "growth": "-20.8% (active)"},
      {"smiles": "O=C(O)/C=C/C(=O)Nc1cccc(Cn2nnc3cc(Cl)c(Cl)cc32)c1", "growth": "112%"},
      {"smiles": "O=C(c1ccc(O)cc1)c1ccc(O)cc1", "growth": "117%"},
      {"smiles": "CCCNC(=O)Oc1ccc(/C(=C(/C)Cc2ccc(OC)cc2)c2ccc(OCCN3CCCCC3)cc2)cc1", "growth": "58.6%"},
      {"smiles": "O=c1[nH]c(Cc2nc3ccccc3s2)nc2cc(Br)ccc12", "growth": "77%"},
      {"smiles": "Cc1cc(NCCN(C(C)C)C(C)C)nc(/N=C(\\N)Nc2ccc(Cl)c(C(F)(F)F)c2)n1", "growth": "-87.9% (active)"},
      {"smiles": "O=C(CN1CCOCC1)Nc1ccc2ncnc(Nc3ccc(Oc4cccc(C(F)(F)F)c4)c(Cl)c3)c2c1", "growth": "70.1%"},
      {"smiles": "CN(C)c1ccc(CNC(C(=O)c2ccccc2)c2ccccc2)cc1", "note": "(stereo not given)", "growth": "97.1%"},
      {"smiles": "Fc1ccc(/C=N/n2c(-c3cc(Cl)cc(Cl)c3Cl)nn(CNc3ccc(Cl)nn3)c2=S)cc1", "growth": "90.1%"},
      {"smiles": "COc1cc(C(=O)Oc2ccccc2OC(=O)c2cc(OC)c(OC)c(OC)c2)cc(OC)c1OC", "growth": "110%"},
      {"smiles": "CN(C)c1ccc(C(=O)c2ccc(N(C)C)c(N)c2)cc1N", "growth": "7.38% (active)"},
      {"smiles": "CC(C)(C)c1cc(C(C)(C)C)cc(S(=O)(=O)Nc2cc3ccccc3cc2C(=O)NCCN)c1", "growth": "-19.8% (active)"},
      {"smiles": "COc1cc(/C=N/NC(=O)c2ccccc2Nc2ccnc(C(F)(F)F)c2)ccc1O", "growth": "14%"},
      {"smiles": "CC(=O)Oc1c(Cl)cccc1-c1ccccc1", "growth": "99.6%"},
      {"smiles": "CCOC(=O)/C(=C(/C)NCC(C)C)c1cc(O)c(O)c2c(C)cc(=O)[nH]c12", "growth": "-6.69% (active)"},
      {"smiles": "CCCCN1CCN(c2ccc3nc(-c4ccc5nc(-c6ccc(OCC)c(OCC)c6)[nH]c5c4)[nH]c3c2)CC1", "growth": "3.99% (active)"},
      {"smiles": "CCN(CC)CC(=O)Nc1c(C)ccc(N)c1C", "growth": "74.2%"},
      {"smiles": "CCOC(=O)c1sc(-c2ccc(OS(=O)(=O)c3cccs3)c(C=O)c2)nc1C", "growth": "-34.1% (active)"},
      {"smiles": "O=C1C(=O)N(CCCCn2cc(-c3ccccc3)nn2)c2ccccc21", "growth": "118%"},
      {"smiles": "COC(=O)c1cnc2c(c1)Oc1ccc(Cl)cc1-c1cc(C)nn1-2", "growth": "95.9%"},
      {"smiles": "COc1ccc(Cn2cnc3cc(C(=O)Nc4cccc5ccccc45)ccc32)c(OC)c1", "growth": "-33.3% [30 µM] (active)"},
      {"smiles": "CCOC(=O)c1sc(NC(=O)c2cc(OC)c(OC)c(OC)c2)nc1C", "growth": "102%"},
      {"smiles": "CCCCCC[C@@H](O)C/C=C\\CCCCCCCC(=O)OCCOC", "growth": "156%"},
      {"smiles": "O=C(Cn1nnc2ccccc21)N/N=C/c1ccccc1F", "growth": "107%"},
      {"smiles": "O=C1C(Cl)=C(Nc2ccc(S(=O)(=O)c3ccc(NC4=C(Cl)C(=O)c5ccccc5C4=O)cc3)cc2)C(=O)c2ccccc21", "growth": "32.7%"},
      {"smiles": "O=C1c2c(c3c4cccc(F)c4[nH]c3c3ccc4ccccc4c23)C(=O)N1O", "growth": "31%"},
      {"smiles": "O=C1c2cccnc2C(=O)c2c1c(C(=O)OCCc1ccccn1)c1ccccn21", "growth": "-19.5% (active)"},
      {"smiles": "CC(C)(C)c1cc(C[P+](c2ccccc2)(c2ccccc2)c2ccccc2)cc(C(C)(C)C)c1O", "growth": "-45.3% (active)"},
      {"smiles": "Cc1ccc(SC2c3ccc(C)cc3Oc3nc(N)c(C#N)c(N)c32)cc1", "note": "(stereo not given)", "growth": "-6.43% (active)"},
      {"smiles": "Fc1ccc(-c2cnc3nonc3n2)c(F)c1", "growth": "7.84% (active)"},
      {"smiles": "COc1cccc(-c2nn(-c3ccccc3)cc2-c2ccnc(NCCCNC(=O)c3cccc(C(F)(F)F)c3)c2)c1", "growth": "7.43% (active)"},
      {"smiles": "c1ccc(-c2nc(Nc3nccnn3)c3ccccc3n2)cc1", "growth": "99.4%"},
      {"smiles": "Cc1ccc(N=Nc2c(N)nc(N)[nH]c2=O)cc1C", "growth": "97.3%"},
      {"smiles": "COc1cccc(-c2cc(-c3cccc(Cl)c3)c(C#N)c(=O)[nH]2)c1", "growth": "36.2%"},
      {"smiles": "O=C(Nc1ccc(Cl)c([N+](=O)[O-])c1)Nc1nc2ccccc2s1", "growth": "91.3%"},
      {"smiles": "COc1ccc2sc3c(NCCCN)nc4ccccc4c3c(=O)c2c1", "growth": "2.17% (active)"},
      {"smiles": "COc1ccc(Cn2cc3c(c2-c2ccc(O)cc2)CCc2cnoc2-3)cc1", "growth": "4.87% (active)"},
      {"smiles": "Fc1ccccc1-c1cnn2cc(-c3ccccc3)cnc12", "growth": "98.6%"},
      {"smiles": "C1CCC(N2CN3c4nonc4N4CN(C5CCCCC5)CN5c6nonc6N(C2)C3C45)CC1", "note": "(stereo not given)", "growth": "100%"}
    ]}
  ]
}
